Measurements reported in PubChem BioAssay (NCI).
Compounds without any hit were thinned out: in the full panel of roughly 83,000, 20% have a hit.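 48-hour exposure, single concentration, 96-well plates; percent growth endpoint where 0 means no net growth. Active: below 10.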 Unmarked numbers belong to inactive results. Activity calls are given as the source filed them.

Legend:
Experiment in all cases: NCI-60 one-dose screen, 48 h (100 = growth as untreated, 0 = no growth, -100 = all killed)
Settings in all cases: 10 µM unless noted
[1] = system: NCI-H23 lung
[2] = system: NCI-H226 lung
[3] = system: NCI-H322M lung
[4] = system: HOP-62 NSCLC
[5] = system: NCI-H460 lung
[6] = system: HOP-92 NSCLC
[7] = system: NCI-H522 lung
[8] = system: A549/ATCC NSCLC
[9] = system: 786-0 renal
[10] = system: COLO 205 colon
[11] = system: DU-145 prostate
[12] = system: K-562 leukemia
[13] = system: MALME-3M melanoma
[14] = system: MDA-MB-231 breast
[15] = system: RXF 393 renal
[16] = system: SF-268 CNS
[17] = system: SF-295 CNS
[18] = system: SF-539 CNS
[19] = system: UACC-257 melanoma
[20] = system: M14 melanoma

Structure (SMILES) | growth [1] [%] | growth [2] | growth [3] [%] | growth [4] | growth [5] | growth [6] [%] | growth [7] | growth [8] | growth [9] | growth [10] | growth [11] | growth [12] | growth [13] | growth [14] [%] | growth [15] | growth [16] [%] | growth [17] | growth [18] | growth [19] | growth [20]
COc1cc(C=Nc2oc(-c3ccccc3)c(-c3ccccc3)c2C#N)cc(CN2CCCC2)c1O | 94.8 | 93.7% | 103 | 94% | 102% | 85.6 | 85.8% | 94.4% | 99.3% | 114% | 108% | 94.4% | 117% | 95.7 | 111% | 96.4 | 98.5% | 95.1% | 107% | 100%
CC12OC(CC(O)C1O)n1c3ccccc3c3c4c(c5c6ccccc6n2c5c31)C(=O)N(CCN1CCCC1)C4=O (stereo not given) | 14.3 | 2.49% (active) | 28.5 | 2.4% (active) | -17.3% (active) | 34.1 | -0.973% (active) | 1.98% (active) | 14.5% | 14.4% | 3.68% (active) | 4.59% (active) | 13.2% | 56.9 | 21.1% | 29 | 2.23% (active) | 22.8% | 24.5% | 19%
O=c1cc(CNc2cc(F)cc(F)c2)c2ccc(I)cc2[nH]1 | 46.3 | 68.6% | 48.3 | 37.5% | 18.5% | 54 | 15.6% | 38.6% | 43.7% | 33.7% | 38.4% | 9.97% (active) | 38.9% | 60.6 | 15.1% | 46.9 | 30.9% | -12.6% (active) | 53.4% | 20%
Fc1ccc2[nH]cc(-c3nc(-c4c[nH]c5c(Cl)nccc45)cs3)c2c1 | 60.4 | 40% | 76.7 | 57.1% | 4.9% (active) | 36.4 | 16.7% | 22.5% | -19.4% (active) | 25.2% | 32% | 11.8% | 74.3% | 13.7 | 16.3% | 67.2 | 18.1% | 41.1% | -38.3% (active) | -5.3% (active)
CNC(=O)NCC1OC(n2cnc3c(NC(=O)Nc4ccccc4)ncnc32)C2OC(=O)CC12 (stereo not given) | 90.2 | 99.2% | 101 | 94.2% | 114% | 71.2 | 106% | 120% | 98.3% | 110% | 110% | 81.1% | 100% | 98.9 | -22.7% (active) | 99.7 | 103% | 104% | 125% | 105%
N#Cc1ccccc1-c1ccc(CN2C(=O)S/C(=C\c3ccc(Br)cc3)C2=O)cc1 | 96.6 | 86.9% | 101 | 94.8% | 106% | 94.6 | 94.8% | 97.3% | 99.3% | 111% | 105% | 93.8% | 96.8% | 95.9 | 104% | 99.4 | 93.1% | 99.7% | 92.3% | 98.2%
COc1ccc(-c2cc(-c3cc(OC)ccc3OC)nc(SCC(C)=O)c2C#N)cc1 | 76.1 | 83.4% | 97.6 | 75.5% | 78.8% | 38.2 | 54.9% | 49.4% | 75% | 78.2% | 73.7% | 72.2% | 92% | 50.9 | -0.171% (active) | 65.8 | 58.5% | 64.9% | 93.5% | 69.8%
CN1C(=O)/C(=C/c2ccc(C(=O)Nc3ncc(Cc4cccc(C(F)(F)F)c4)s3)cc2)SC1=S | 37.5 | 58% | 69.5 | 58.5% | 30.1% | 27.3 | 35.5% | 47.4% | 65% | 53% | 68.5% | 48.2% | 32.2% | 69.1 | 26.9% | 59.3 | 26.4% | 56.3% | 71.7% | 16.4%
c1cc(OCCN2CCCC2)ccc1CNc1ccc2nc(CCC3CCCCC3)[nH]c2c1 | 81.9 | 51.3% | 78.2 | 57.8% | 52.6% | 25.3 | 63.2% | 50.2% | -60.1% (active) | -73.9% (active) | 65.2% | -11.7% (active) | -83.7% (active) | 11.2 | 42.2% | 58.3 | -30% (active) | -72.4% (active) | -77.8% (active) | -86.9% (active)
COc1cc(-c2ccc(-c3ccc(C(=N)N)cc3)s2)cc(OC)c1OC | 84.4 | 82.5% | 73.2 | 59.1% | 37.1% | 43.4 | 62.4% | 75.4% | 69.4% | -41.8% (active) | 63.6% | 1.05% (active) | 32.7% | 53.2 | 80.9% | 65.1 | 46.2% | 47.1% | 63.5% | 47.9%
CCCCCc1ccc(S(=O)(=O)Nc2cc(-c3csc(NC(C)=O)n3)ccc2N2CCN(C)CC2)cc1 | 65.5 | 94.1% | 73.2 | 83.3% | -11.4% (active) | 36 | 67.3% | 55.8% | 56.7% | -38.9% (active) | 75.8% | -32.6% (active) | -47.1% (active) | 51.8 | 33.3% | 72 | 49.9% | 61.6% | -21.9% (active) | -52.4% (active)
CN(C)CCC(=O)C1CC1 | 97 | 102% | 98.4 | 91.2% | 103% | 101 | 97.1% | 103% | 99.4% | 112% | 111% | 102% | 102% | 103 | 104% | 102 | 116% | 107% | 91.7% | 104%
CC1=C2CC/C(C)=C/CC[C@]3(C)O[C@H]3CC/C(C)=C/[C@H]2OC1 | 97.3 | 109% | 101 | 107% | 107% | 94.6 | 87% | 90.5% | 92% | 104% | 110% | 87.5% | 112% | 96.5 | 126% | 105 | 91% | 95.1% | 98.3% | 103%
CC(C)NS(=O)(=O)/N=C1\NC(=O)NC1=C(Cl)Cl | 101 | 95.3% | 103 | 101% | 99.2% | 122 | 54.2% | 94% | 110% | 113% | 104% | 91.3% | 99.9% | 116 | 112% | 91.3 | 103% | 96% | 76.8% | 97.2%
CCOC(=O)c1cnn(CC(C)O)c1NC(=O)NCc1cccc(F)c1 (stereo not given) | 97.5 | 103% | 97.7 | 100% | 105% | 68 | 66% | 100% | 95.1% | 118% | 96.7% | 81.1% | 99.2% | 106 | 111% | 101 | 99.9% | 98.2% | 99.7% | 83.2%
C=C(C)[C@@H]1CC[C@]2(C(=O)N3CCNCC3)CC[C@]3(C)[C@H](CC[C@@H]4[C@@](C)(CCC(=O)N5CCNCC5)[C@H](C(=C)C)CC[C@]43C)[C@@H]12 | 93.2 | 92.7% | 102 | 92.9% | 8.8% (active) | 95.5 | 71.4% | 75.2% | 80.2% | 77.9% | 79.1% | 3.02% (active) | 98.9% | 71.2 | 82.2% | 98.4 | 101% | 79.4% | 95.5% | 85.8%
